Assay results reported in PubChem BioAssay.
“And” between values parts separate entries of the source, which are not always exact repeats. Identical values can stand only once. The list shows a part of the results. Records with an inconclusive call do not appear. The source made the active and inactive calls.

Columns and labels:
[1] = biological target: Solute carrier family 12 member 5 (Homo sapiens) (UniProt Q9H2X9); assay: retest of KCC2 transport modulators without sodium – cell-based, HEK293 KCC2, thallium flux, secondary assay, confirmation (AID 1713;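 active means thallium flux slope above the same plate's solvent-only control mean plus 3 SD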); settings: FluoZin2 fluorescence, at 10 µM, stronger effect = higher value
[2] = PubChem AID 1714; settings: HEK293-KCC2 + bumetanide/ouabain, thallium flux FluoZin2; at 10 µM; stronger effect = higher value;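 further: raw slope of fluorescence over initial fluorescence between 10 and 20 s after thallium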
[3] = biological target: Solute carrier family 12 member 5 (Homo sapiens) (UniProt Q9H2X9); assay: retest of KCC2 transport modulation, ouabain-free – cell-based, HEK293 KCC2, thallium flux, FluoZin2, secondary assay 2, confirmation (AID 1715;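 active means thallium flux slope more than 3 SD above or below the plate's solvent-only control mean, mostly below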;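 further: raw slope with 0.1% DMSO as baseline and bumetanide as block control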); settings: HEK293-KCC2, thallium flux FluoZin2 fluorescence; at 10 µM; actives lie on both sides
[4] = compound effects on native HEK Tl+ uptake – HEK cells, counterscreen 1, counter-screen for KCC2 modulator project, confirmation (AID 1716;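 active means thallium flux rate significantly above the same plate's solvent-only control wells, beyond their mean plus 3 SD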); settings: HEK293 parental cells, thallium flux FluoZin2, ouabain; at 10 µM; baseline-ratio fluorescence slope, 10–20 s after thallium
[5] = biological target: Solute carrier family 12 member 5 (Homo sapiens) (UniProt Q9H2X9); assay: modulation of KCC2 thallium flux in HEK cells – cell-based, ouabain, retest, confirmation (AID 1717;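 active means thallium flux slope beyond 3 SD from same-plate DMSO control mean in most replicates, usually higher, sometimes lower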;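 further: slope of initial-normalized fluorescence between seconds 10 and 20 after thallium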); settings: HEK293-KCC2, thallium flux FluoZin2 fluorescence, at 10 µM, bidirectional: low = inhibitor, high = activator
[6] = native HEK Tl+ uptake effects, second counter-screen – HEK cells, counterscreen 2, counter-screen for KCC2 modulator project, confirmation (AID 1718;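 active means thallium flux slope above the same plate's solvent-control mean plus 3 SD in both duplicate wells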;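 further: run without ouabain in cells lacking the KCC2 cotransporter; slope of fluorescence scaled to its starting value between 10 and 20 s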); settings: HEK293 parental, thallium flux FluoZin-2 fluorescence slope; at 10 µM
[7] = inhibitors of TNFa-induced NFkB p65 translocation, primary screen, imaging, HUVEC, MLSMR starter and 10KST1 sets (AID 438;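 active means inhibition above 20% together with a positive visual image hit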;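 further: compound added about 3h40 before a 20 min TNFalpha stimulation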;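 on inhibition: signal is the nuclear over cytoplasmic p65 intensity ratio per well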); settings: HUVEC TNFa-induced p65 nuclear translocation; cell count: measured here: nuclei count (cytotoxicity indicator), at 2.08 µM unless noted; inhibition: at 2 µM, stronger effect = higher value unless noted
[8] = reduction of polyQ htt aggregates in cells – imaging, exon1htt(103Q)mCFP cells, high-content imaging, primary screen (AID 483;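 active means visual image review flags a hit and inhibition of aggregation exceeds 20%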;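 further: compound exposure lasted 3 days before fixation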;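 on nuclei count: percent of the per-plate median nuclei count of sample wells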); settings: exon1htt(103Q)mCFP cell line, aggregate imaging, at 2 µM; inhibition of aggregation: stronger effect = higher value; nuclei count: measured here: cell count, toxicity
[9] = endothelial E-selectin expression blockers – imaging, HUVEC, immunofluorescence, MLSMR starter and 10KST1 sets, primary screen (AID 487;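 active means visually confirmed hit in the image check and inhibition above 20%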;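 on inhibition: signal is fraction of cell area covered by stained E-selectin grains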;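 on nuclei count: 100% = median nuclei count of all wells on the same plate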); settings: HUVEC TNFalpha-induced E-selectin immunofluorescence imaging, at 2 µM; inhibition: stronger effect = higher value; nuclei count: measured here: cell number, toxicity
[10] = Primary imaging screen for DUSP6 inhibitors that restore phospho-Erk in transfected HeLa cells, chemical complementation (AID 609;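 active means compounds giving at least 50% inhibition in the cell-based MKP-3 phosphatase rescue imaging test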;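 on inhibition: phospho-Erk level distribution per well compared with pooled transfected vehicle control wells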); settings: HeLa MKP-3 transfected, phospho-Erk imaging KS statistic, at 10 µM
[11] = biological target: Dual specificity protein phosphatase 6 (Homo sapiens) (UniProt Q16828); assay: as above; settings: HeLa MKP-3 transfected, phospho-Erk imaging KS statistic, at 10 µM, stronger effect = higher value
[12] = biological target: Voltage-gated potassium channel subunit beta-2 (Rattus norvegicus) (UniProt P62483); assay: inhibitors of rat Kvbeta2 reductase activity – biochemical, NADPH fluorescence, primary screen (AID 622;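 active means fluorescence slope higher than the sample average by over 3 SD, cut at about -0.22 in these data, passing the limit was not always enough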;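 further: slope of raw intensity against log time taken from 70 to 1610 s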); settings: recombinant KvBeta, 4-cyanobenzaldehyde reduction, at 10 µM, stronger effect = higher value
[13] = biological target: Voltage-gated potassium channel subunit beta-2 (Rattus norvegicus) (UniProt P62483); assay: enhancers of rat Kvbeta2 NADPH turnover – biochemical, NADPH fluorescence, primary screen (AID 623;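 active means NADPH fluorescence slope more negative than the mean of all samples by about 3 SD, 99.7% confidence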;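 further: fluorescence intensity change per second fitted from 20 to 320 s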); settings: Recombinant KvBeta, NADPH fluorescence decrease slope, 10 min; at 10 µM; stronger effect = lower value
[14] = biological target: Alpha-2C adrenergic receptor (Homo sapiens) (UniProt P18825); assay: compounds altering alpha2C-coupled GIRK flux – cell-based, HEK293 alpha2C/GIRK1/2, thallium flux, primary screen (AID 624;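 active means fluorescence slope after compound addition differing from the mean of all screened samples at 99.7% confidence, in either direction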;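 further: slope of fluorescence ratio to pre-addition baseline per second over 15 to 24 s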); settings: thallium flux BTC fluorescence, at 10 µM, actives lie on both sides
[15] = biological target: Muscarinic acetylcholine receptor M4 (Homo sapiens) (UniProt P08173); assay: M4-linked GIRK flux change, two-sided – cell-based, HEK293 M4/GIRK, thallium flux, BTC-AM, M4 allosteric agonist project, primary screen (AID 625;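 active means fluorescence slope after compound addition differing from the mean of all tested samples at 99.7% confidence, mostly higher but some lower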;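 further: thallium influx through GIRK channels coupled to M4 in HEK293 cells with BTC-AM dye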); settings: at 10 µM, actives lie on both sides
[16] = inhibitors of larval lipid processing in zebrafish, primary screen, whole organism, PED6 fluorescence, gall bladder and intestine (AID 686;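 active means a full or partial loss of lipid-probe fluorescence in the fish gall bladder, intestine or both, judged by eye; inactive means no fluorescence loss, or compound toxic to the fish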;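 further: larvae 5 to 7 days old with five fish per well; signal comes from phospholipase A2 cleavage of quenched PED6 carried via bile; overnight exposure to compound and PED6 before scoring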); settings: Zebrafish larvae PED6 lipid processing, fluorescence scoring
[17] = loss of swimming-algae plug formation – whole organism, Chlamydomonas reinhardtii, WT vs cilia-less mutant, absorbance, 96-well, primary screen (AID 463189); settings: Chlamydomonas reinhardtii gravitaxis, OD600 absorbance, 2 days; at 10 µM; stronger effect = higher value;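 further: 0% = wild type cc124 cells in DMSO and 100% = ciliumless bld1 mutant cells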
[18] = blockers of RIG-like receptor reporter activation – cell-based, Sendai virus stimulus, luciferase, 10K MLSCN set, TLR/RLR signaling modifier project, primary screen (AID 602276;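 active means inhibition at or above 50% at 10 µM; inactive means inhibition below 50%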;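 further: firefly luciferase from ISG56 promoter only with Renilla not read in this screen; 0% = Sendai virus plus DMSO and 100% = medium plus DMSO without virus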); settings: HEK293 RL24 IRF3 luciferase reporter, at 10 µM, stronger effect = higher value
[19] = TLR3 IRF3 reporter activation blockers – cell-based, poly I:C stimulus, luciferase, 10K MLSCN set, primary screen (AID 602277;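 active means inhibition of the reporter signal at or above 50%; inactive means inhibition below 50%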); settings: HEK293-TLR3 RL24 IRF3 luciferase reporter, at 10 µM, stronger effect = higher value
[20] = measured here: cell density z-score
[21] = measured here: nuclear c-Myc green intensity z-score
[22] = measured here: nuclear pErk red intensity z-score, stronger effect = higher value

Chain of Solute carrier family 12 member 5 (Homo sapiens) (Q9H2X9 whole entry, looked up): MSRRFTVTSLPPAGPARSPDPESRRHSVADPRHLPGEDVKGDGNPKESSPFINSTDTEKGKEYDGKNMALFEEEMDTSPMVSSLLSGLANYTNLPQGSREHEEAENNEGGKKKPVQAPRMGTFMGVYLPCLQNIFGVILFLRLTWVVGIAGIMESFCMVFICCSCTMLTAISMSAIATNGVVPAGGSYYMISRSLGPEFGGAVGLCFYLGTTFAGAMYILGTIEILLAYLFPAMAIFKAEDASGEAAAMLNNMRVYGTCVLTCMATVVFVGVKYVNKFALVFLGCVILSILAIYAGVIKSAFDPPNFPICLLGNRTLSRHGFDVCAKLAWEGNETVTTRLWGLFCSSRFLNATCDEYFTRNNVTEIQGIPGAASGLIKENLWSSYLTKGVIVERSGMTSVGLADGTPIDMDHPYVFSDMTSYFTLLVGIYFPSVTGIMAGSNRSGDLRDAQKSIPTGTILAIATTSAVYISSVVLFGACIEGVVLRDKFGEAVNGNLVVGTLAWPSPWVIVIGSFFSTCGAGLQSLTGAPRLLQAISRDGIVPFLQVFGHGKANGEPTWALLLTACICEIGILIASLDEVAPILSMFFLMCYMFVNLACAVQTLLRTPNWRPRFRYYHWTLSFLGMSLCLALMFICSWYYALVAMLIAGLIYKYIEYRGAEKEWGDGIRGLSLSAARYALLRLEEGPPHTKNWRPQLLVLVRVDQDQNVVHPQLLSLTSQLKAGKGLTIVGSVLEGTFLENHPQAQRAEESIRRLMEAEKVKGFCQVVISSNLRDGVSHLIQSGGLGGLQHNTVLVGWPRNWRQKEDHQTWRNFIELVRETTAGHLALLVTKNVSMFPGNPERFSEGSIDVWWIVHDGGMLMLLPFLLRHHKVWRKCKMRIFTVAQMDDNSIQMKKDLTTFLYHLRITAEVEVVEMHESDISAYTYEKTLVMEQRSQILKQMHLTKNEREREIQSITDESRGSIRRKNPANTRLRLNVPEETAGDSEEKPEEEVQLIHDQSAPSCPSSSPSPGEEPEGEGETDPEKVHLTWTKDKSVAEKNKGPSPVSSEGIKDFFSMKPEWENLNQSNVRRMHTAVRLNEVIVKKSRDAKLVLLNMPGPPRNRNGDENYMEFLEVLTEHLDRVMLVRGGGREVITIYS
Chain of Voltage-gated potassium channel subunit beta-2 (Rattus norvegicus) (P62483 whole entry, looked up): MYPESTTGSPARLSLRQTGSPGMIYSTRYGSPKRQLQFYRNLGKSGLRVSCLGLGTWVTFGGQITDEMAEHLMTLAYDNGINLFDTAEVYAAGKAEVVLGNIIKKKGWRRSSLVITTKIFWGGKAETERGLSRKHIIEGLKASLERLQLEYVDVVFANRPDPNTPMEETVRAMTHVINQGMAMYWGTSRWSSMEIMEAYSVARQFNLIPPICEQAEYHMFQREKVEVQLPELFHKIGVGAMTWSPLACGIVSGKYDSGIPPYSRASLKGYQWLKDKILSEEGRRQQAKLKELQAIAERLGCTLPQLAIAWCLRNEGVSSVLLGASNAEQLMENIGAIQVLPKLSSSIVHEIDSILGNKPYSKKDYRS
Chain of Alpha-2C adrenergic receptor (Homo sapiens) (P18825 whole entry, looked up): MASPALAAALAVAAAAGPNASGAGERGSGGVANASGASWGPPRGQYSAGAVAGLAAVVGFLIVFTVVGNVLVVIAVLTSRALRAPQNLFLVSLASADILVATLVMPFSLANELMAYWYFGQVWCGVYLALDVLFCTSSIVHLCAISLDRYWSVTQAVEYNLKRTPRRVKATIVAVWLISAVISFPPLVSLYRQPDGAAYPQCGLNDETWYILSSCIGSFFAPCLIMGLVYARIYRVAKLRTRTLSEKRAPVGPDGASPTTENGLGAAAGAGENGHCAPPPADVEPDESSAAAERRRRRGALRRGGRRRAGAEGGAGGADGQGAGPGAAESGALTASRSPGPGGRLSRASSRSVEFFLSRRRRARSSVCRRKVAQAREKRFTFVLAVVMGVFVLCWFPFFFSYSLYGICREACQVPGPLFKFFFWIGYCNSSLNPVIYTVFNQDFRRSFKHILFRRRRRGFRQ
Chain of Dual specificity protein phosphatase 6 (Homo sapiens) (Q16828 whole entry, looked up): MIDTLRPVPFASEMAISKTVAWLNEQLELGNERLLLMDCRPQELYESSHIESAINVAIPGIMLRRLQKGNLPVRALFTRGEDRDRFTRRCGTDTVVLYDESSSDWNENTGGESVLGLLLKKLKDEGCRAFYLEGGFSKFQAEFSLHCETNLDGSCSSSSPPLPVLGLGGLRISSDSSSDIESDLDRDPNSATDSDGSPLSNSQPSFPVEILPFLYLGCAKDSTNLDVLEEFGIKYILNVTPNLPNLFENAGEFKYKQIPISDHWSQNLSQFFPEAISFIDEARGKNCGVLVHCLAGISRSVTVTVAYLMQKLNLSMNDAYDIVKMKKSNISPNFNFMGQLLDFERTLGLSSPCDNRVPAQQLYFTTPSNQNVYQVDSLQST
Chain of Muscarinic acetylcholine receptor M4 (Homo sapiens) (P08173 whole entry, looked up): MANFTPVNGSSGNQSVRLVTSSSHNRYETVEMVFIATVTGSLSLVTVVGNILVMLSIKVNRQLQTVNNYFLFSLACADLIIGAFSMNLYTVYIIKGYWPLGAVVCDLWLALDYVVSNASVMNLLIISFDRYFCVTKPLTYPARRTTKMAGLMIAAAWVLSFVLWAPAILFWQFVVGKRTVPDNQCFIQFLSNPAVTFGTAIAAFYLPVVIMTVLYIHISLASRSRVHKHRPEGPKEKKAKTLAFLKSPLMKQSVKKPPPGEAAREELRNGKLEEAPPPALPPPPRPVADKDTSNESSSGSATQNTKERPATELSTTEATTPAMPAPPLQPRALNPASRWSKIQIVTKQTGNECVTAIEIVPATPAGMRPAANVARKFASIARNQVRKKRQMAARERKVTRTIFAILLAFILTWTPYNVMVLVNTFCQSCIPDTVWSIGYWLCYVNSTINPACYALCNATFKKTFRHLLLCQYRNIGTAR

O=C(CSC1c2ccccc2-c2ccccc21)N/N=C/c1ccccc1
normalised thallium flux (F/F0 slope) [1]: 0.00922 (inactive)
normalized thallium flux [2]: 0.00567 (inactive)
normalized thallium flux [3]: 0.0321 (inactive)
thallium flux rate (normalised fluorescence) [4]: 0.00741 (inactive)
raw Tl+ flux slope (below DMSO = inhibition, above = activation) [5]: 0.02 (inactive)
thallium flux slope [6]: 0.0112 (active)

COc1cc(-n2c(=S)[nH]c3ccc(C)cc3c2=O)c(Cl)cc1Cl
normalised thallium flux (F/F0 slope) [1]: 0.0155 (active)
normalized thallium flux [2]: 0.0563 (active)
normalized thallium flux [3]: 0.0344 (inactive)
thallium flux rate (normalised fluorescence) [4]: 0.0674 (active)
raw Tl+ flux slope (below DMSO = inhibition, above = activation) [5]: 0.0437 (active)
thallium flux slope [6]: 0.0196 (active)

CC1=NOC2(C)Nc3ncnn3C(c3ccccc3)C12 (centres undefined)
cell count [7]: 604
inhibition [7]: -11.4% (inactive)
inhibition of aggregation [8]: 21% (inactive)
nuclei count [8]: 85%
inhibition [9]: -129% (inactive)
nuclei count [9]: 145%
z-score [10, 20]: 0.203
z-score [10, 21]: 0.546
z-score [10, 22]: 1.46
inhibition [11]: 1.98% (inactive)
fluorescence slope [12]: -0.454 (inactive)
NADPH fluorescence slope [13]: -5.1e-05 (inactive)
slope [14]: 0.00521 (inactive)
fluorescence slope [15]: 0.00509 (inactive)
outcome [16]: inactive
inhibition [17]: 2.9% (inactive)
inhibition [18]: -5.02% (inactive)
inhibition [19]: 6.14% (inactive)

Cc1ccc2c(c1)[C@@H]1CN(C)CC[C@@H]1N2C(=O)Nc1cccc(C(F)(F)F)c1
cell count [7]: 378
inhibition [7]: -9.8% (inactive)
inhibition of aggregation [8]: -11.2% (inactive)
nuclei count [8]: 94.1%
inhibition [9]: -93.8% (inactive)
nuclei count [9]: 95.7%
z-score [10, 20]: 1.48
z-score [10, 21]: 0.568
z-score [10, 22]: 0.647
inhibition [11]: -4.78% (inactive)
fluorescence slope [12]: -0.508 (inactive)
NADPH fluorescence slope [13]: -0.000528 (active)
slope [14]: 0.0079 (inactive)
inhibition [17]: 4.34% (inactive)
inhibition [18]: 20.1% (inactive)
inhibition [19]: 23.5% (inactive)

CCOC(=O)c1cc2c(cn1)[nH]c1ccccc12
cell count [7]: 594
inhibition [7]: -2.5% (inactive)
inhibition of aggregation [8]: 2% (inactive)
nuclei count [8]: 102%
inhibition [9]: -12.8% (inactive)
nuclei count [9]: 110%
z-score [10, 20]: -0.332
z-score [10, 21]: -1.06
z-score [10, 22]: -1.1
inhibition [11]: 1.48% (inactive)
fluorescence slope [12]: -0.368 (inactive)
NADPH fluorescence slope [13]: 7.4e-07 (inactive)
slope [14]: 0.00544 (inactive)
outcome [16]: inactive
inhibition [17]: -6.97% (inactive)
inhibition [18]: -4.33% (inactive)
inhibition [19]: -27.3% (inactive)

COc1ccc(C(=O)N2CCCC2=O)cc1
cell count [7]: 667
inhibition [7]: 2.2% (inactive)
inhibition of aggregation [8]: 11.2% (inactive)
nuclei count [8]: 104%
inhibition [9]: -40.5% (inactive)
nuclei count [9]: 108%
z-score [10, 20]: 0.0379
z-score [10, 21]: -0.632
z-score [10, 22]: 1.58
inhibition [11]: 19% (inactive)
fluorescence slope [12]: -0.52 (inactive)
NADPH fluorescence slope [13]: -4.5e-05 (inactive)
slope [14]: 0.00436 (inactive)
outcome [16]: inactive
inhibition [17]: 6.16% (inactive) and 14.6% (inactive)
inhibition [18]: 13.2% (inactive)
inhibition [19]: 20.9% (inactive)

O=C(O)CCCc1ccc(N(CCCl)CCCl)cc1
cell count [7]: 498
inhibition [7]: -7.2% (inactive)
inhibition of aggregation [8]: 4.2% (inactive)
nuclei count [8]: 94.5%
inhibition [9]: -70% (inactive)
nuclei count [9]: 127%
z-score [10, 20]: 0.122
z-score [10, 21]: -0.24
z-score [10, 22]: -0.885
inhibition [11]: 12.4% (inactive)
fluorescence slope [12]: -0.493 (inactive)
NADPH fluorescence slope [13]: -0.000123 (inactive)
slope [14]: 0.00534 (inactive)
inhibition [17]: 5.31% (inactive) and 14% (inactive)
inhibition [18]: -6.04% (inactive)
inhibition [19]: -10.8% (inactive)

C#C[C@]1(O)CC[C@H]2[C@@H]3CCC4=CC(=O)CC[C@]4(C)[C@H]3CC[C@@]21C
cell count [7]: 605
inhibition [7]: 4.5% (inactive)
inhibition of aggregation [8]: -1.7% (inactive)
nuclei count [8]: 104%
inhibition [9]: -96.4% (inactive)
nuclei count [9]: 120%
z-score [10, 20]: 0.928
z-score [10, 21]: -0.272
z-score [10, 22]: -0.147
inhibition [11]: 19% (inactive)
fluorescence slope [12]: -0.469 (inactive)
NADPH fluorescence slope [13]: -5.4e-05 (inactive)
slope [14]: 0.00473 (inactive)
outcome [16]: inactive
inhibition [17]: -7.99% (inactive)
inhibition [18]: 9.99% (inactive)
inhibition [19]: 37.9% (inactive)

CC(CCc1ccccc1)NC(C)C(O)c1ccc(O)cc1 (centres undefined)
cell count [7]: 697
inhibition [7]: 2% (inactive)
inhibition of aggregation [8]: 19.5% (inactive)
nuclei count [8]: 96.6%
inhibition [9]: -54.5% (inactive)
nuclei count [9]: 119%
z-score [10, 20]: -0.115
z-score [10, 21]: -1.79
z-score [10, 22]: -1.46
inhibition [11]: 10.2% (inactive)
fluorescence slope [12]: -0.468 (inactive)
NADPH fluorescence slope [13]: 4.8e-05 (inactive)
slope [14]: 0.00919 (inactive)
outcome [16]: inactive
inhibition [17]: 8.38% (inactive) and -4.76% (inactive)
inhibition [18]: -11.1% (inactive)
inhibition [19]: 12% (inactive)

NCC(CC(=O)O)c1ccc(Cl)cc1 (centres undefined)
cell count [7]: 601
inhibition [7]: -13.8% (inactive)
inhibition of aggregation [8]: -0.4% (inactive)
nuclei count [8]: 95.6%
inhibition [9]: -102% (inactive)
nuclei count [9]: 112%
z-score [10, 20]: -0.759
z-score [10, 21]: 1.88
z-score [10, 22]: 0.491
inhibition [11]: 9.37% (inactive)
fluorescence slope [12]: -0.448 (inactive)
NADPH fluorescence slope [13]: -4.9e-05 (inactive)
slope [14]: 0.00441 (inactive)
outcome [16]: inactive
inhibition [17]: -1.51% (inactive) and 3.49% (inactive)
inhibition [18]: 13.4% (inactive)
inhibition [19]: 26.4% (inactive)

CC(=O)[C@@]1(O)CC[C@H]2[C@@H]3CC=C4C[C@@H](O)CC[C@]4(C)[C@H]3CC[C@@]21C
cell count [7]: 618
inhibition [7]: -10.4% (inactive)
inhibition of aggregation [8]: 4% (inactive)
nuclei count [8]: 99.3%
inhibition [9]: -57.3% (inactive)
nuclei count [9]: 129%
z-score [10, 20]: -0.0512
z-score [10, 21]: -0.687
z-score [10, 22]: -0.36
inhibition [11]: 7.39% (inactive)
fluorescence slope [12]: -0.451 (inactive)
NADPH fluorescence slope [13]: -5.3e-05 (inactive)
slope [14]: 0.00537 (inactive)
outcome [16]: inactive
inhibition [17]: -4.89% (inactive)
inhibition [18]: 9% (inactive)
inhibition [19]: 26.8% (inactive)
